# G9a inh: qHTS Assay for Inhibitors of Histone Lysine Methyltransferase G9a; Histone-lysine N-methyltransferase EHMT2 (Homo sapiens), Q96KQ7; G9a H3K9 monomethylation, AlphaScreen, 2 h; Potency, µM (titrated, usually from 102 µM), inactives show top-dose activity, negative = inhibition, most hits filed as inhibitors; actives 8.8% (n = 350,000); AID 504332, 2011; further: on the % scale 0 is the no-effect control and ±100 the full control effect; nearly all actives have a fitted effect of over 75% in size
#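 Chemiluminescent proximity detection of H3K9 monomethylation, read after 10 min bead incubation in the dark. Reaction: 20 nM G9a, 500 nM biotin-H3K9 peptide, 20 uM SAM cofactor, 2 h, room temperature, following 15 min enzyme-compound preincubation.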
# L3MBTL1 inh: qHTS Assay for the Inhibitors of L3MBTL1; Lethal(3)malignant brain tumor-like protein 1 (Homo sapiens), Q9Y468; AlphaScreen L3MBTL1–H3K9me1 peptide binding; Potency, µM (titrated, usually from 57.1 µM), for inactives: at the highest dose activity, negative = inhibition, hits mostly inhibitors; actives 0.66% (n = 230,000); AID 485360, 2010; further: on the % scale 0 is the no-effect control and ±100 the full control effect; nearly all actives have a fitted effect of over 60% in size
#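 Displacement of a biotinylated histone H3(1-15) peptide monomethylated at Lys9 (75 nM) from L3MBTL1 (50 nM) was measured by AlphaScreen after a 30 min room-temperature compound incubation; cefsulodin titration served as intraplate control.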
# Sfp inh: qHTS Assay for Inhibitors of Bacillus subtilis Sfp phosphopantetheinyl transferase (PPTase). actives 3.5% (n = 310,000). Biochemical Sfp PPTase activity, qHTS. 4'-phosphopantetheinyl transferase ffp (Bacillus subtilis), Q9F4F7. AID 1490, 2009. Potency, µM, for inactives: largest response in the series, negative = inhibition, usual class: inhibitors;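 further: the enzyme is Sfp with the accession as filed and its product quenches rhodamine fluorescence; 0% = enzyme reaction without inhibitor and -100% = no enzyme wells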
#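 After 15 min at room temperature with compound, 15 nM Sfp received 5 uM rhodamine-CoA plus 12.5 uM BHQ-2-ybbR (50 mM Hepes pH 7.6, 10 mM MgCl2). Rate came from the fluorescence difference over 30 min, ex 525/em 598 nm.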
# HP1b binding inh: HTS for Inhibitors of HP1-beta Chromodomain Interactions with Methylated Histone Tails | AID 540317, 2011 | AlphaScreen HP1-beta / biotin-H3K9me3 peptide binding | Potency, µM (series often up to 114 µM), for the others: at the highest dose activity change, negative = inhibition, actives largely listed as inhibitors | actives 0.56% (n = 390,000) | Chromobox protein homolog 1 (Homo sapiens), P83916; further: nearly all actives have a fitted effect of over 70% in size
#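 Compound inhibition of the preformed complex between 50 nM HP1-beta and 50 nM biotinylated H3K9me3 peptide was read by AlphaScreen. Buffer was PBS pH 7.4 with 0.01% Tween-20. Incubations ran 30 min at room temperature, with 10 ug/mL donor/acceptor beads.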
# BAZ2B inh: qHTS Assay for Inhibitors of BAZ2B. Bromodomain adjacent to zinc finger domain protein 2B (Homo sapiens), Q9UIF8. AlphaScreen BAZ2B-H3K14Ac peptide displacement. Potency, µM (titrated, usually from 114 µM), without a hit: top-dose activity change, negative = inhibition, most hits filed as inhibitors. actives 4.4% (n = 360,000); further: on the % scale 0 is the no-effect control and ±100 the full control effect; nearly all actives have a fitted effect of over 60% in size
#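 Inhibition is scored as reduced AlphaScreen emission. The BAZ2B/b-H3(5-23)K14Ac complex (50 nM each) in PBS pH 7.4, 0.01% Tween-20 meets compound (up to 110 uM) for 30 min at RT before bead addition.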
# JMJD2A Tudor inh: qHTS Assay for Inhibitors of JMJD2A-Tudor Domain; Lysine-specific demethylase 4A (Homo sapiens), O75164; AlphaScreen JMJD2A-Tudor / H3K4me3 peptide binding; Potency, µM (titrated, usually from 114 µM), inactives show at the top dose activity change, negative = inhibition, actives largely listed as inhibitors; actives 4.4% (n = 390,000); further: on the % scale 0 is the no-effect control and ±100 the full control effect; nearly all actives have a fitted effect of over 50% in size
# Numbers without * were called inactive; ? = inconclusive; . = not tested or not shown; [ ] = another dose, or the depositor's remark. This is a sample that favours compounds with a hit; in the whole collection about 12% have one here. The call rests on the fitted dose curve; in most records, active means well fitted curve in the direction sought with a large enough effect; inconclusive means small, poorly fitted or top-dose-only effect, or another doubt; inactive means no such curve, though single readings can be large; an effect the other way counts as inactive or inconclusive. Potency means the concentration at half of the fitted maximal effect.
SMILES,G9a inh,L3MBTL1 inh,Sfp inh,HP1b binding inh,BAZ2B inh,JMJD2A Tudor inh
COC(=O)c1ccccc1NC(=O)c1cc(-c2ccco2)on1,40µM*,.,3%,7%,-14%,-19%
COc1ccc(/C=C/C2=C[C@]3(C)C[C@]2(C)[C@H](c2ccc(OC)cc2)CC3=O)cc1,.,.,-24%,.,.,.
CCN1CCN(C2=CC3=CC(=C(C#N)C#N)CCC3CC2)CC1 (stereo not drawn),45µM*,.,-10%,50%,-25%,9%
CCC(=O)N1c2ccccc2CC1C(=O)NCCc1ccc(SC)cc1 (stereo not drawn),-8%[12.7 µM],.,.,29%,-21%,-8%
O=Cc1c[nH]c2cccc(OCc3ccccc3)c12,6%[0.501 µM],3%,.,-5%,10%,-17%
O=[N+]([O-])c1ccc(/C=N/N2CCN(Cc3ccccc3)CC2)cc1,50µM*,?,-1%,?,13µM*,45µM*
CC(/C=C1\SC(=S)N(C(C(=O)O)C(C)C)C1=O)=C\c1ccccc1 (stereo not drawn),.,12%,?,8%,25µM*,?
CCOC(=O)c1cccc(-n2c(C)cc(C=O)c2C)c1,-1%[59 µM],-17%,6%,?,?,-23%
COC(=O)c1ccc([C@H]2Nc3ccc(S(=O)(=O)Nc4ccc(C)cc4)cc3[C@H]3C=CC[C@H]32)cc1,3.5µM*,.,.,-11%,?,?
COc1ccc(C(=O)c2cc(C(C)=O)c(Nc3ccccc3)s2)cc1,13%[59 µM],30%,50µM*,69%,19%,3%
COc1ccc(/C=N/Nc2snc(SC)c2C#N)cc1OC,-11%[0.0925 µM],-23%,?,-33%,45µM*,?
Cc1cccc(N=C2NC(=O)/C(=C/c3cccnc3)S2)c1C,?,-9%,?,6%,-18%,-26%
OCCN1CCN(c2nc(NCc3ccco3)c3ccccc3n2)CC1,-8%[59 µM],-1%,2%,5%,-9%,?
CC(=O)OCOC(=O)CNc1ccccc1OCCOc1ccccc1NCC(=O)OCOC(C)=O,.,.,-15%,.,.,.
Cc1ccccc1-c1ccccc1N,-13%[59 µM],4%,-4%,49%,8%,1%
Cc1ccc2nc(SCC(=O)Nc3nonc3N)[nH]c2c1,-7%,-4%,21%,16%,-12%,-19%
CCOC(=O)c1cccc(NC(=O)[C@H](CSCc2ccccc2)N2Cc3ccccc3C2=O)c1,-35%[59 µM],.,.,26%,-21%,-25%
O=C(O)[C@H]1CCC(=O)N1Cc1ccco1,?,-11%,-2%,25%,11%,-8%
COc1cccc(-n2ccn(CC(=O)c3ccc(F)cc3)c(=O)c2=O)c1,-2%[59 µM],.,.,14%,0%,-9%
CCc1ccc(Nc2n[n+](-c3ccccc3)c(-c3cccc(C)c3)s2)cc1,8%[2.33 µM],-11%,.,11%,35µM*,79µM*
C#CCOCCOCCOCCNc1nc(N2CCN(C(=O)[C@H]([C@@H](C)CC)n3cc([C@@H](N)CO)nn3)CC2)nc(N2CCN(C(=O)[C@H](Cc3cc4ccccc4[nH]3)n3cc([C@@H](N)C(C)CC)nn3)CC2)n1 (stereo partly drawn),?,-22%,50µM*,.,50µM*,.
Cc1cc(C(=O)NCc2cccnc2)no1,-42%[59 µM],6%,-11%,23%,7%,9%
C=C(C)C(=O)OCCOCC,.,.,-9%,.,.,.
CNC(=O)/C(C#N)=C/c1c(N(Cc2ccccc2)Cc2ccccc2)nc2c(C)cccn2c1=O,79µM*,-14%,?,-22%,?,?
Cc1cc(C)cc(OCC(=O)N2N=C(C(F)(F)F)CC2(O)C(C)(C)C)c1 (stereo not drawn),1.6µM*,5%,?,10%,-3%,-9%[57.1 µM]
SMILES,G9a inh,L3MBTL1 inh,Sfp inh,HP1b binding inh,BAZ2B inh,JMJD2A Tudor inh
CCC/C=C(\CCC)C(NC(=O)c1ccc(-c2ccccc2)cc1)c1ccc(C(=O)OC)cc1 (stereo not drawn),.,.,23%,.,.,.
COC(=O)[C@@]1(Cc2ccc(OC)cc2)[C@H]2c3cc(C(=O)N4CCCC4)n(Cc4cc(F)c(F)c(F)c4)c3C[C@H]2CN1C(=O)c1ccccc1,.,.,14%,.,.,.
Cc1ccc(C(C)C)cc2c(C)ccc1-2,13µM*,.,-4%,22µM*,.,28µM*
Oc1ccccc1/C=N/N1CCN(c2ccccn2)CC1,-5%,-30%,11%,5%,?,?
Cc1ccc(C)c(NC(=S)Nc2cccc3cnccc23)c1,22µM*,-1%[11.4 µM],32µM*,-2%,-36%,-16%
CCOc1ccccc1NC(=O)C(OC(=O)C1CC1)c1ccccc1 (stereo not drawn),21%,.,7%,19%,-8%,2%
CCOc1ccc(C(=O)Cc2ccccc2)cc1,.,.,.,62%,.,10%
CCOc1ccc(N(c2nc(-c3ccc(OC)c(OC)c3)no2)c2nc(-c3ccc(OC)c(OC)c3)no2)cc1,12%[59 µM],.,.,17%,-1%,-18%
Cc1ccc(CNC(=O)c2cc3c(-c4ccc(Cl)cc4)nn(C)c3s2)o1,50µM*,.,?,31%,0%,-12%
CCCCc1nc2c(c3c1C[C@H](C)OC3)CN(C(=O)NCCc1c[nH]c3ccccc13)CC2,.,.,3%,.,.,.
Cc1[nH]n(-c2ccccc2)c(=O)c1N=Nc1ccccc1,3.5µM*,-25%,16%,?,2.5µM*,11µM*
Cc1ccccc1/C=N/NC(=O)c1cccnc1,?,-5%,24%,55%,-2%,-11%
COc1cccc(COC(=O)CCNC(=O)c2ccc(Cl)cc2)c1OC,-21%,1%,.,31%,4%,-8%
CCC(=O)NC(=S)NNC(=O)c1ccc(O)cc1,.,5%,-11%,57%,0%,20µM*
Cc1cc(C)n2c(SCC(O)=C(C#N)c3nc4ccccc4[nH]3)nnc2n1,.,.,.,-4%,.,-25%
CC(C)OC(=O)[C@H]1O[C@H](CCCCOCc2ccccc2)[C@@H](C)[C@H]2O[C@H]21,.,.,-14%,.,.,.
CCOc1ccc2nc(C)cc(Nc3ccccc3OCC)c2c1,5%[59 µM],.,.,85%,19%,-22%
